Measurements from PubChem BioAssay (NCATS).
Records with an inconclusive call do not appear. Activity calls are given as the source filed them. The call rests on the fitted dose curve; in most records, active means well fitted inhibition curve with a large enough effect; inconclusive means small, poorly fitted or top-dose-only effect; inactive means flat fitted curve, though single readings scatter.

Key:
[1] = qHTS profiling for inhibitors of Plasmodium falciparum proliferation (AID 504749);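 on activity, negative = inhibition: 0% = DMSO vehicle and full inhibition = artemisinin control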; on all read-outs here: nearly all actives have a fitted effect of over 60% in size; settings: P. falciparum in erythrocytes, SYBR Green DNA, 72 h; for activity, negative = inhibition: at 28.7 µM (top of the series)
How it was run: (§1)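 Readout was DNA-dye fluorescence from lysed cultures, ex 485/em 535 nm. Parasitized red cells had grown 72 h with compound; data scaled between 0.29 uM artemisinin and DMSO wells and corrected using vehicle-only plates.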

3D7 = experiment: as above; settings: P. falciparum in erythrocytes, SYBR Green DNA, 72 h; series mostly up to 28.7 µM
How it was run: as §1

7G8 = experiment: as above; settings: P. falciparum in erythrocytes, SYBR Green DNA, 72 h; series mostly up to 28.7 µM
How it was run: as §1

AA1029 = experiment: as above; settings: P. falciparum in erythrocytes, SYBR Green DNA, 72 h; series mostly up to 28.7 µM
How it was run: as §1

AS120 = experiment: as above; settings: P. falciparum in erythrocytes, SYBR Green DNA, 72 h; series mostly up to 28.7 µM
How it was run: as §1

ATS189 = experiment: as above; settings: P. falciparum in erythrocytes, SYBR Green DNA, 72 h; series mostly up to 28.7 µM
How it was run: as §1

ATS95 = experiment: as above; settings: P. falciparum in erythrocytes, SYBR Green DNA, 72 h; series mostly up to 28.7 µM
How it was run: as §1

C2A = experiment: as above; settings: P. falciparum in erythrocytes, SYBR Green DNA, 72 h; series mostly up to 28.7 µM
How it was run: as §1

CP185 = experiment: as above; settings: P. falciparum in erythrocytes, SYBR Green DNA, 72 h; series mostly up to 28.7 µM
How it was run: as §1

CP191 = experiment: as above; settings: P. falciparum in erythrocytes, SYBR Green DNA, 72 h; series mostly up to 28.7 µM
How it was run: as §1

CP192 = experiment: as above; settings: P. falciparum in erythrocytes, SYBR Green DNA, 72 h; series mostly up to 28.7 µM
How it was run: as §1

CP194 = experiment: as above; settings: P. falciparum in erythrocytes, SYBR Green DNA, 72 h; series mostly up to 28.7 µM
How it was run: as §1

CP201 = experiment: as above; settings: P. falciparum in erythrocytes, SYBR Green DNA, 72 h; series mostly up to 28.7 µM
How it was run: as §1

CP211 = experiment: as above; settings: P. falciparum in erythrocytes, SYBR Green DNA, 72 h; series mostly up to 28.7 µM
How it was run: as §1

CP215 = experiment: as above; settings: P. falciparum in erythrocytes, SYBR Green DNA, 72 h; series mostly up to 28.7 µM
How it was run: as §1

CP217 = experiment: as above; settings: P. falciparum in erythrocytes, SYBR Green DNA, 72 h; series mostly up to 28.7 µM
How it was run: as §1

CP203 = experiment: as above; settings: P. falciparum in erythrocytes, SYBR Green DNA, 72 h; series mostly up to 28.7 µM
How it was run: as §1
Potency means the concentration at half of the fitted maximal effect.

CCCCNC(=O)NS(=O)(=O)c1ccc(C)cc1
inactive: activity, negative = inhibition ([1]; parasite line A) 1.62% | activity, negative = inhibition ([1]; parasite line B) 0.192% | Potency (3D7) | Potency (7G8) | Potency (AA1029) | Potency (AS120) | Potency (ATS189) | Potency (ATS95) | Potency (C2A) | Potency (CP185) | Potency (CP191) | Potency (CP192) | Potency (CP194) | Potency (CP201) | Potency (CP211) | Potency (CP215) | Potency (CP217)

CCCCCN(CCCCC)C(=O)C(CCC(=O)O)NC(=O)c1ccc(Cl)c(Cl)c1 (centres undefined)
inactive: activity, negative = inhibition ([1]; parasite line A) 16.8% | activity, negative = inhibition ([1]; parasite line B) 7.13% | Potency (3D7) | Potency (7G8) | Potency (AA1029) | Potency (AS120) | Potency (ATS189) | Potency (ATS95) | Potency (C2A) | Potency (CP185) | Potency (CP191) | Potency (CP192) | Potency (CP194) | Potency (CP201) | Potency (CP211) | Potency (CP215) | Potency (CP217)

OC(CCN1CCCCC1)(c1ccccc1)C1CCCCC1 (centres undefined)
active: Potency (7G8) 8.91 µM
inactive: activity, negative = inhibition ([1]; parasite line A) -22% | activity, negative = inhibition ([1]; parasite line B) -4.19% | Potency (3D7) | Potency (ATS189) | Potency (C2A) | Potency (CP185) | Potency (CP191) | Potency (CP192) | Potency (CP201) | Potency (CP211) | Potency (CP215) | Potency (CP217)

CNCCC(Oc1ccccc1OC)c1ccccc1 (centres undefined)
active: Potency (7G8) 4.47 µM | Potency (AA1029) 10 µM
inactive: activity, negative = inhibition ([1]; parasite line A) 3.02% | activity, negative = inhibition ([1]; parasite line B) -7.17% | Potency (3D7) | Potency (C2A) | Potency (CP191) | Potency (CP192) | Potency (CP211) | Potency (CP215)

Cc1scc2c1N(C(=O)CN1CCN(C)CC1)c1ccccc1NC2=O
inactive: activity, negative = inhibition ([1]; parasite line A) 0.0421% | activity, negative = inhibition ([1]; parasite line B) 4.05% | Potency (3D7) | Potency (7G8) | Potency (AA1029) | Potency (AS120) | Potency (ATS189) | Potency (ATS95) | Potency (C2A) | Potency (CP185) | Potency (CP192) | Potency (CP194) | Potency (CP201) | Potency (CP203) | Potency (CP211) | Potency (CP215) | Potency (CP217)

C[N+](C)(C)CCCCCCCCCC[N+](C)(C)C
active: Potency ([1]; parasite line A) 3.98 µM | Potency ([1]; parasite line B) 1.58 µM | Potency (3D7) 5.62 µM | Potency (7G8) 5.01 µM | Potency (AA1029) 5.62 µM | Potency (AS120) 3.16 µM | Potency (ATS189) 4.47 µM | Potency (ATS95) 3.16 µM | Potency (C2A) 5.62 µM | Potency (CP185) 4.47 µM | Potency (CP191) 3.55 µM | Potency (CP192) 1.9 µM | Potency (CP194) 2.13 µM | Potency (CP201) 3.38 µM | Potency (CP211) 1.69 µM | Potency (CP215) 4.26 µM | Potency (CP217) 3.55 µM

Cc1ccc(S(=O)(=O)NC(=O)NN2CCCCCC2)cc1
inactive: activity, negative = inhibition ([1]; parasite line A) -5.36% | activity, negative = inhibition ([1]; parasite line B) 12.1% | Potency (3D7) | Potency (7G8) | Potency (AA1029) | Potency (AS120) | Potency (ATS189) | Potency (ATS95) | Potency (C2A) | Potency (CP185) | Potency (CP191) | Potency (CP192) | Potency (CP194) | Potency (CP201) | Potency (CP211) | Potency (CP215) | Potency (CP217)

O=C(CCNNC(=O)c1ccncc1)NCc1ccccc1
inactive: activity, negative = inhibition ([1]; parasite line A) 13.9% | activity, negative = inhibition ([1]; parasite line B) 17% | Potency (3D7) | Potency (7G8) | Potency (AA1029) | Potency (AS120) | Potency (ATS189) | Potency (ATS95) | Potency (C2A) | Potency (CP185) | Potency (CP191) | Potency (CP192) | Potency (CP194) | Potency (CP201) | Potency (CP211) | Potency (CP215) | Potency (CP217)

Cc1ccc(=O)n(-c2ccccc2)c1
inactive: activity, negative = inhibition ([1]; parasite line A) 12.4% | activity, negative = inhibition ([1]; parasite line B) 18.6% | Potency (3D7) | Potency (7G8) | Potency (AA1029) | Potency (AS120) | Potency (ATS189) | Potency (ATS95) | Potency (C2A) | Potency (CP185) | Potency (CP191) | Potency (CP192) | Potency (CP194) | Potency (CP201) | Potency (CP211) | Potency (CP215) | Potency (CP217)

NS(=O)(=O)c1cc2c(cc1Cl)NC(C1CC3C=CC1C3)NS2(=O)=O (centres undefined)
inactive: activity, negative = inhibition ([1]; parasite line A) 2.38% | activity, negative = inhibition ([1]; parasite line B) -3.16% | Potency (3D7) | Potency (7G8) | Potency (AA1029) | Potency (AS120) | Potency (ATS189) | Potency (ATS95) | Potency (C2A) | Potency (CP185) | Potency (CP191) | Potency (CP192) | Potency (CP194) | Potency (CP201) | Potency (CP211) | Potency (CP215) | Potency (CP217)

NC(=O)N1c2ccccc2C=Cc2ccccc21
inactive: activity, negative = inhibition ([1]; parasite line A) -22.9% | activity, negative = inhibition ([1]; parasite line B) -3.8% | Potency (3D7) | Potency (7G8) | Potency (AA1029) | Potency (AS120) | Potency (ATS189) | Potency (ATS95) | Potency (C2A) | Potency (CP185) | Potency (CP191) | Potency (CP192) | Potency (CP194) | Potency (CP201) | Potency (CP215) | Potency (CP217)

O=C(O)CP(=O)(O)O
inactive: activity, negative = inhibition ([1]; parasite line A) 3.45% | activity, negative = inhibition ([1]; parasite line B) -17.2% | Potency (3D7) | Potency (7G8) | Potency (AA1029) | Potency (AS120) | Potency (ATS189) | Potency (ATS95) | Potency (C2A) | Potency (CP185) | Potency (CP191) | Potency (CP192) | Potency (CP194) | Potency (CP201) | Potency (CP211) | Potency (CP215) | Potency (CP217)

CCCOc1ccccc1-c1nc2n[nH]nc2c(=O)[nH]1
inactive: activity, negative = inhibition ([1]; parasite line A) -3.13% | activity, negative = inhibition ([1]; parasite line B) 3.38% | Potency (3D7) | Potency (7G8) | Potency (AA1029) | Potency (AS120) | Potency (ATS189) | Potency (ATS95) | Potency (C2A) | Potency (CP185) | Potency (CP191) | Potency (CP192) | Potency (CP194) | Potency (CP201) | Potency (CP211) | Potency (CP215) | Potency (CP217)
